“And” between values parts separate entries of the source, which are not always exact repeats. Identical values can stand only once. About 83,000 compounds went through this panel and 20% of them were active in at least one assay; those are over-represented in the sample as a whole.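 Step 1: grow cells in 96-well plates. Step 2: add test compound at a single concentration. Step 3: incubate 48 h. Step 4: record percent growth.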 The source made the active and inactive calls. Starred links: 1 amine or outer side, 2 acyl side, 3 side chain; linkers in the order of their positions; H or OH if unused. Positions of bridges follow the written chain, without caps; N, C: chain ends. Non-standard residues stand in square brackets, D forms with d. Residues, ends and D or L forms follow the SMILES beside them. Chains are numbered I, II in the order given. Actinocin(9to1) = Cc1c2oc3c(C)ccc(C(=O)[*:1])c3nc-2c(C(=O)[*:2])c(N)c1=O; aThr = C[C@H](O)[C@H](N)C(=O)O; NMeV = CN[C@H](C(=O)O)C(C)C; Sar = CNCC(=O)O
The molecules below were run on OVCAR-3 ovarian (assay: NCI-60 one-dose screen, 48 h (100 = growth as untreated, 0 = no growth, -100 = all killed)). Conditions: 0.0025 µM.
Experimental: Growth inhibition of the OVCAR-3 human tumor cell line is measured as a screen for anti-cancer activity. Cells are grown in 96 well plates and exposed to the test compound for 48 hours. Compounds are tested at a single concentration, which is 10^-5 M for most compounds. The reported endpoint is percent growth (GI% or GIPRCNT), where numbers from 0 - 100% represent growth inhibition, and numbers from -100% - 0 represent cell death. For example, a value of 40 represents 60% growth inhibition. A value of 0 means no net growth occurred over the course of the experiment. A value of -40 indicates 40% of cells at the beginning of the experiment died by the end of the experiment. A value of -100 means all cells are dead at the end of the experiment.
NCI-60 Human Tumor Cell Lines Screen was performed using the standard one-dose NCI protocol, which is described in more detail at https://dtp.cancer.gov/discovery_development/nci-60/default.htm.
Compounds with GIPRCNT values below 10 were considered active. Activity score was based on GIPRCNT using the following formula: […]
Score is 0 for GIPRCNT values of 100 or above, 50 for GIPRCNT values of 0, and 100 for GIPRCNT values of -100.

SMILES	growth
Cc1c2oc3c(C)ccc(C(=O)N[C@@H]4C(=O)N[C@H](C(C)C)C(=O)N5CCC[C@H]5C(=O)N(C)CC(=O)N(C)[C@@H](C(C)C)C(=O)O[C@H]4C)c3nc-2c(C(=O)N[C@@H]2C(=O)N[C@H](C(C)C)C(=O)N3CCC[C@H]3C(=O)N(C)CC(=O)N(C)[C@@H](C(C)C)C(=O)O[C@H]2C)c(N)c1=O (I: [aThr][dV]P[Sar][NMeV] / II: [aThr][dV]P[Sar][NMeV]; ester I:1-I:C, II:1-II:C; linker I:N-II:N via Actinocin(9to1))	70% (inactive)

Same assay, conditions: 10 µM

SMILES	growth
COc1cc(C(C)(C)C)cc(OC)c1C(O)(c1c(OC)cc(C(C)(C)C)cc1OC)c1c(OC)cc(C(C)(C)C)cc1OC	-94.1% (active)
O=c1[nH]cc(F)c(=O)[nH]1	52.5% (inactive) and 72.2% (inactive)
CSc1ccc2c(c1)C(N1CCN(C)CC1)Cc1ccccc1S2 (configuration not stated)	61.4% (inactive)
Cc1c2oc3c(C)ccc(C(=O)N[C@@H]4C(=O)N[C@H](C(C)C)C(=O)N5CCC[C@H]5C(=O)N(C)CC(=O)N(C)[C@@H](C(C)C)C(=O)O[C@H]4C)c3nc-2c(C(=O)N[C@@H]2C(=O)N[C@H](C(C)C)C(=O)N3CCC[C@H]3C(=O)N(C)CC(=O)N(C)[C@@H](C(C)C)C(=O)O[C@H]2C)c(N)c1=O (I: [aThr][dV]P[Sar][NMeV] / II: [aThr][dV]P[Sar][NMeV]; ester I:1-I:C, II:1-II:C; linker I:N-II:N via Actinocin(9to1))	5.84% (active)
O=C(/C(=C/c1ccccc1)CBr)c1ccccc1	66.1% (inactive)
S=c1[nH]nc(Cc2ccccc2)c(=S)[nH]1	95.4% (inactive)
CCCCCCCCCCCCCCCCCN	108% (inactive)
Nc1ccc2cc(Br)c3ccccc3c2c1	74.6% (inactive)
Cc1cnc(/C=N\NC(N)=S)c2cccc(N)c12	0.342% (active)
Cc1cc(NCCCN(C)C)c2ccc3c(ccc4c(NCCCN(C)C)cc(C)nc43)c2n1	-58.3% (active)
CN1CCN(c2ccc3nc(-c4ccc5nc(-c6ccc(O)cc6)[nH]c5c4)[nH]c3c2)CC1	66.4% (inactive)
CN(C)CCC(=O)c1c[nH]c2ccccc12	110% (inactive)
BrC/C=C/C[P+](c1ccccc1)(c1ccccc1)c1ccccc1	32.4% (inactive)
N#C/C(=C1C=C/C(=N\O)C(Cl)=C\1)c1ccccc1	39.6% (inactive)

Same assay, conditions: 25 µM

SMILES	growth
O=c1[nH]cc(F)c(=O)[nH]1	47.4% (inactive)

Same assay, conditions: 50 µM

SMILES	growth
O=c1[nH]cc(F)c(=O)[nH]1	31% (inactive)

From PubChem BioAssay (NCI)
